# Reference: article PMC11006913
# What was measured:
# Assay in all cases: PBM; 200 nM protein, PBS
# Details in all cases: dsDNA, one strand shown
# HESX1 [1] = target: HESX1 (Homo sapiens, UniProt Q9UBX0 95-180, R165K)
# SHOX [2] = target: SHOX (Homo sapiens, UniProt O15266 103-189)
# ALX4 = ALX4 (Homo sapiens, UniProt Q9H161 200-286, Q225E)
# HESX1 [3] = target: HESX1 (Homo sapiens, UniProt Q9UBX0 95-180)
# MSX2 = MSX2 (Homo sapiens, UniProt P35548 130-214, R199I)
# ALX1 [4] = target: ALX1 (Homo sapiens, UniProt Q15699 118-204, L144V)
# Sequence of ALX1 (Homo sapiens, UniProt Q15699 118-204, L144V) (Q15699 118-204 L144V): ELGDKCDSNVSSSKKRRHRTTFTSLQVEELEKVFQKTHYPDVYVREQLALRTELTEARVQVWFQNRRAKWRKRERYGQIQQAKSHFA
# ALX3 [5] = target: ALX3 (Homo sapiens, UniProt O95076 139-225, N203Q)
# Sequence of ALX3 (Homo sapiens, UniProt O95076 139-225, N203Q) (O95076 139-225 N203Q): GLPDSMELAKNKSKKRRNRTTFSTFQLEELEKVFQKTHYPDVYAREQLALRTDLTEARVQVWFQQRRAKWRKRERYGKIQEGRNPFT
# SHOX [6] = target: SHOX (Homo sapiens, UniProt O15266 103-189, R173C)
# Sequence of SHOX (Homo sapiens, UniProt O15266 103-189, R173C) (O15266 103-189 R173C): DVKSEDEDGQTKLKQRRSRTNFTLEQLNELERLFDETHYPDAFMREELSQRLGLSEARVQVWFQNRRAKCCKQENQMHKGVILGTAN
# ALX1 [7] = target: ALX1 (Homo sapiens, UniProt Q15699 118-204, L144R)
# Sequence of ALX1 (Homo sapiens, UniProt Q15699 118-204, L144R) (Q15699 118-204 L144R): as the sequence (Q15699 118-204 L144V) above, with V27R counted along it
# ALX3 [8] = target: ALX3 (Homo sapiens, UniProt O95076 139-225)
# Sequence of ALX3 (Homo sapiens, UniProt O95076 139-225) (O95076 139-225): as the sequence (O95076 139-225 N203Q) above, with Q65N counted along it
# PROP1 [9] = target: PROP1 (Homo sapiens, UniProt O75360 56-141)
# Sequence of PROP1 (Homo sapiens, UniProt O75360 56-141) (O75360 56-141): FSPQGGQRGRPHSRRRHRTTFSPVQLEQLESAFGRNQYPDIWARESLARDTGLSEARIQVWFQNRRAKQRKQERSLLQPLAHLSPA
# HESX1 [10] = target: HESX1 (Homo sapiens, UniProt Q9UBX0 95-180, R109Q)
# Sequence of HESX1 (Homo sapiens, UniProt Q9UBX0 95-180, R109Q) (Q9UBX0 95-180 R109Q): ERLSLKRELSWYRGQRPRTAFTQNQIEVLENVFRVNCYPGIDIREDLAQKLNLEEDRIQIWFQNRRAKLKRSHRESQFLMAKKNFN
# PROP1 [11] = target: PROP1 (Homo sapiens, UniProt O75360 56-141, R99H)
# Sequence of PROP1 (Homo sapiens, UniProt O75360 56-141, R99H) (O75360 56-141 R99H): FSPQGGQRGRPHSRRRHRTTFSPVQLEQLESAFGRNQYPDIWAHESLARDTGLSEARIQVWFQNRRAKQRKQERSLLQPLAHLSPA
# ALX3 [12] = target: ALX3 (Homo sapiens, UniProt O95076 139-225, L168Q)
# Sequence of ALX3 (Homo sapiens, UniProt O95076 139-225, L168Q) (O95076 139-225 L168Q): as the sequence (O95076 139-225 N203Q) above, with L30Q, Q65N counted along it
# HESX1 [13] = target: HESX1 (Homo sapiens, UniProt Q9UBX0 95-180, P111T)
# Sequence of HESX1 (Homo sapiens, UniProt Q9UBX0 95-180, P111T) (Q9UBX0 95-180 P111T): as the sequence (Q9UBX0 95-180 R109Q) above, with Q15R, P17T counted along it
# ALX3 [14] = target: ALX3 (Homo sapiens, UniProt O95076 139-225, L168V)
# Sequence of ALX3 (Homo sapiens, UniProt O95076 139-225, L168V) (O95076 139-225 L168V): as the sequence (O95076 139-225 N203Q) above, with L30V, Q65N counted along it
# PROP1 [15] = target: PROP1 (Homo sapiens, UniProt O75360 56-141, F88S)
# Sequence of PROP1 (Homo sapiens, UniProt O75360 56-141, F88S) (O75360 56-141 F88S): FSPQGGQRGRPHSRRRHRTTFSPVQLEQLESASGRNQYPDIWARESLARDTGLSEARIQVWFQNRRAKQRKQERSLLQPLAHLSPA
# HESX1 [16] = target: HESX1 (Homo sapiens, UniProt Q9UBX0 95-180, F115L)
# Sequence of HESX1 (Homo sapiens, UniProt Q9UBX0 95-180, F115L) (Q9UBX0 95-180 F115L): as the sequence (Q9UBX0 95-180 R109Q) above, with Q15R, F21L counted along it
# ALX1 [17] = target: ALX1 (Homo sapiens, UniProt Q15699 118-204)
# Sequence of ALX1 (Homo sapiens, UniProt Q15699 118-204) (Q15699 118-204): as the sequence (Q15699 118-204 L144V) above, with V27L counted along it
# ALX3 [18] = target: ALX3 (Homo sapiens, UniProt O95076 139-225, N203S)
# Sequence of ALX3 (Homo sapiens, UniProt O95076 139-225, N203S) (O95076 139-225 N203S): as the sequence (O95076 139-225 N203Q) above, with Q65S counted along it
# Sequence of HESX1 (Homo sapiens, UniProt Q9UBX0 95-180) (Q9UBX0 95-180): as the sequence (Q9UBX0 95-180 R109Q) above, with Q15R counted along it
# Sequence of SHOX (Homo sapiens, UniProt O15266 103-189) (O15266 103-189): as the sequence (O15266 103-189 R173C) above, with C71R counted along it
# Sequence of ALX4 (Q9H161 200-286 Q225E): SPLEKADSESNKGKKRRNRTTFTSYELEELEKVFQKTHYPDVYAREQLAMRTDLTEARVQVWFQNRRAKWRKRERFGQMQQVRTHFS
# Sequence of MSX2 (P35548 130-214 R199I): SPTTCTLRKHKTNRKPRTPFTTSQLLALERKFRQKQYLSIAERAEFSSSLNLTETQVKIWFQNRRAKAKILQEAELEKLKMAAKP
# Sequence of HESX1 (Homo sapiens, UniProt Q9UBX0 95-180, R165K) (Q9UBX0 95-180 R165K): as the sequence (Q9UBX0 95-180 R109Q) above, with Q15R, R71K counted along it
sequence,measurement,setting,value
CTAATTGA,binding signal,HESX1 [1],"13.2 upbm affinity estimate (log intensity, higher = more binding, comparable within an allelic series)"
same,binding signal,SHOX [2],"12.6 upbm affinity estimate (log intensity, higher = more binding, comparable within an allelic series)"
same,binding signal,ALX4,"13.5 upbm affinity estimate (log intensity, higher = more binding, comparable within an allelic series)"
same,binding signal,HESX1 [3],"13.2 upbm affinity estimate (log intensity, higher = more binding, comparable within an allelic series)"
same,binding signal,MSX2,"12.8 upbm affinity estimate (log intensity, higher = more binding, comparable within an allelic series)"
same,binding signal,ALX1 [4],"11.9 upbm affinity estimate (log intensity, higher = more binding, comparable within an allelic series)"
same,binding signal,ALX3 [5],"8.21 upbm affinity estimate (log intensity, higher = more binding, comparable within an allelic series)"
same,binding signal,SHOX [6],"9.97 upbm affinity estimate (log intensity, higher = more binding, comparable within an allelic series)"
same,binding signal,ALX1 [7],"11.5 upbm affinity estimate (log intensity, higher = more binding, comparable within an allelic series)"
same,binding signal,ALX3 [8],"12.7 upbm affinity estimate (log intensity, higher = more binding, comparable within an allelic series)"
same,binding signal,PROP1 [9],"11.8 upbm affinity estimate (log intensity, higher = more binding, comparable within an allelic series)"
same,binding signal,HESX1 [10],"9.83 upbm affinity estimate (log intensity, higher = more binding, comparable within an allelic series)"
same,binding signal,PROP1 [11],"12.1 upbm affinity estimate (log intensity, higher = more binding, comparable within an allelic series)"
same,binding signal,ALX3 [12],"10.8 upbm affinity estimate (log intensity, higher = more binding, comparable within an allelic series)"
same,binding signal,HESX1 [13],"11.8 upbm affinity estimate (log intensity, higher = more binding, comparable within an allelic series)"
same,binding signal,ALX3 [14],"10.2 upbm affinity estimate (log intensity, higher = more binding, comparable within an allelic series)"
same,binding signal,PROP1 [15],"7.7 upbm affinity estimate (log intensity, higher = more binding, comparable within an allelic series)"
same,binding signal,HESX1 [16],"7.77 upbm affinity estimate (log intensity, higher = more binding, comparable within an allelic series)"
same,binding signal,ALX1 [17],"12.8 upbm affinity estimate (log intensity, higher = more binding, comparable within an allelic series)"
same,binding signal,ALX3 [18],"8.38 upbm affinity estimate (log intensity, higher = more binding, comparable within an allelic series)"
CAATTAAC,binding signal,HESX1 [1],"13.1 upbm affinity estimate (log intensity, higher = more binding, comparable within an allelic series)"
same,binding signal,SHOX [2],"12.1 upbm affinity estimate (log intensity, higher = more binding, comparable within an allelic series)"
same,binding signal,ALX4,"13.5 upbm affinity estimate (log intensity, higher = more binding, comparable within an allelic series)"
same,binding signal,HESX1 [3],"13.1 upbm affinity estimate (log intensity, higher = more binding, comparable within an allelic series)"
same,binding signal,MSX2,"13.1 upbm affinity estimate (log intensity, higher = more binding, comparable within an allelic series)"
same,binding signal,ALX1 [4],"11.8 upbm affinity estimate (log intensity, higher = more binding, comparable within an allelic series)"
same,binding signal,ALX3 [5],"8.37 upbm affinity estimate (log intensity, higher = more binding, comparable within an allelic series)"
same,binding signal,SHOX [6],"9.74 upbm affinity estimate (log intensity, higher = more binding, comparable within an allelic series)"
same,binding signal,ALX1 [7],"11.5 upbm affinity estimate (log intensity, higher = more binding, comparable within an allelic series)"
same,binding signal,ALX3 [8],"12.7 upbm affinity estimate (log intensity, higher = more binding, comparable within an allelic series)"
same,binding signal,PROP1 [9],"11.6 upbm affinity estimate (log intensity, higher = more binding, comparable within an allelic series)"
same,binding signal,HESX1 [10],"9.81 upbm affinity estimate (log intensity, higher = more binding, comparable within an allelic series)"
same,binding signal,PROP1 [11],"11.8 upbm affinity estimate (log intensity, higher = more binding, comparable within an allelic series)"
same,binding signal,ALX3 [12],"10.8 upbm affinity estimate (log intensity, higher = more binding, comparable within an allelic series)"
same,binding signal,HESX1 [13],"11.7 upbm affinity estimate (log intensity, higher = more binding, comparable within an allelic series)"
same,binding signal,ALX3 [14],"10.3 upbm affinity estimate (log intensity, higher = more binding, comparable within an allelic series)"
same,binding signal,PROP1 [15],"7.68 upbm affinity estimate (log intensity, higher = more binding, comparable within an allelic series)"
same,binding signal,HESX1 [16],"7.95 upbm affinity estimate (log intensity, higher = more binding, comparable within an allelic series)"
same,binding signal,ALX1 [17],"12.5 upbm affinity estimate (log intensity, higher = more binding, comparable within an allelic series)"
same,binding signal,ALX3 [18],"8.57 upbm affinity estimate (log intensity, higher = more binding, comparable within an allelic series)"
GGCAGGCC,binding signal,HESX1 [1],"6.38 upbm affinity estimate (log intensity, higher = more binding, comparable within an allelic series)"
same,binding signal,HESX1 [3],"6.43 upbm affinity estimate (log intensity, higher = more binding, comparable within an allelic series)"
same,binding signal,ALX1 [4],"6.33 upbm affinity estimate (log intensity, higher = more binding, comparable within an allelic series)"
same,binding signal,ALX1 [7],"6.11 upbm affinity estimate (log intensity, higher = more binding, comparable within an allelic series)"
same,binding signal,HESX1 [10],"6.29 upbm affinity estimate (log intensity, higher = more binding, comparable within an allelic series)"
same,binding signal,HESX1 [13],"6.43 upbm affinity estimate (log intensity, higher = more binding, comparable within an allelic series)"
same,binding signal,HESX1 [16],"6.33 upbm affinity estimate (log intensity, higher = more binding, comparable within an allelic series)"
same,binding signal,ALX1 [17],"6.33 upbm affinity estimate (log intensity, higher = more binding, comparable within an allelic series)"
ACCAATTA,binding signal,HESX1 [1],"13.7 upbm affinity estimate (log intensity, higher = more binding, comparable within an allelic series)"
same,binding signal,SHOX [2],"12.7 upbm affinity estimate (log intensity, higher = more binding, comparable within an allelic series)"
same,binding signal,ALX4,"13.8 upbm affinity estimate (log intensity, higher = more binding, comparable within an allelic series)"
same,binding signal,HESX1 [3],"13.6 upbm affinity estimate (log intensity, higher = more binding, comparable within an allelic series)"
same,binding signal,MSX2,"13.4 upbm affinity estimate (log intensity, higher = more binding, comparable within an allelic series)"
same,binding signal,ALX1 [4],"12.1 upbm affinity estimate (log intensity, higher = more binding, comparable within an allelic series)"
same,binding signal,ALX3 [5],"8.43 upbm affinity estimate (log intensity, higher = more binding, comparable within an allelic series)"
same,binding signal,SHOX [6],"10.4 upbm affinity estimate (log intensity, higher = more binding, comparable within an allelic series)"
same,binding signal,ALX1 [7],"11.7 upbm affinity estimate (log intensity, higher = more binding, comparable within an allelic series)"
same,binding signal,ALX3 [8],"12.8 upbm affinity estimate (log intensity, higher = more binding, comparable within an allelic series)"
same,binding signal,PROP1 [9],"12 upbm affinity estimate (log intensity, higher = more binding, comparable within an allelic series)"
same,binding signal,HESX1 [10],"10.8 upbm affinity estimate (log intensity, higher = more binding, comparable within an allelic series)"
same,binding signal,PROP1 [11],"12.3 upbm affinity estimate (log intensity, higher = more binding, comparable within an allelic series)"
same,binding signal,ALX3 [12],"11.1 upbm affinity estimate (log intensity, higher = more binding, comparable within an allelic series)"
same,binding signal,HESX1 [13],"12.3 upbm affinity estimate (log intensity, higher = more binding, comparable within an allelic series)"
same,binding signal,ALX3 [14],"10.7 upbm affinity estimate (log intensity, higher = more binding, comparable within an allelic series)"
same,binding signal,PROP1 [15],"7.81 upbm affinity estimate (log intensity, higher = more binding, comparable within an allelic series)"
same,binding signal,HESX1 [16],"8.41 upbm affinity estimate (log intensity, higher = more binding, comparable within an allelic series)"
same,binding signal,ALX1 [17],"12.7 upbm affinity estimate (log intensity, higher = more binding, comparable within an allelic series)"
same,binding signal,ALX3 [18],"8.62 upbm affinity estimate (log intensity, higher = more binding, comparable within an allelic series)"
CAATTATC,binding signal,HESX1 [1],"13 upbm affinity estimate (log intensity, higher = more binding, comparable within an allelic series)"
same,binding signal,SHOX [2],"11.8 upbm affinity estimate (log intensity, higher = more binding, comparable within an allelic series)"
same,binding signal,ALX4,"13.2 upbm affinity estimate (log intensity, higher = more binding, comparable within an allelic series)"
same,binding signal,HESX1 [3],"13.1 upbm affinity estimate (log intensity, higher = more binding, comparable within an allelic series)"
same,binding signal,MSX2,"13 upbm affinity estimate (log intensity, higher = more binding, comparable within an allelic series)"
same,binding signal,ALX1 [4],"11.7 upbm affinity estimate (log intensity, higher = more binding, comparable within an allelic series)"
same,binding signal,ALX3 [5],"8.4 upbm affinity estimate (log intensity, higher = more binding, comparable within an allelic series)"
same,binding signal,SHOX [6],"9.58 upbm affinity estimate (log intensity, higher = more binding, comparable within an allelic series)"
same,binding signal,ALX1 [7],"11.4 upbm affinity estimate (log intensity, higher = more binding, comparable within an allelic series)"
same,binding signal,ALX3 [8],"12.5 upbm affinity estimate (log intensity, higher = more binding, comparable within an allelic series)"
same,binding signal,PROP1 [9],"11.5 upbm affinity estimate (log intensity, higher = more binding, comparable within an allelic series)"
same,binding signal,HESX1 [10],"9.41 upbm affinity estimate (log intensity, higher = more binding, comparable within an allelic series)"
same,binding signal,PROP1 [11],"11.7 upbm affinity estimate (log intensity, higher = more binding, comparable within an allelic series)"
same,binding signal,ALX3 [12],"10.6 upbm affinity estimate (log intensity, higher = more binding, comparable within an allelic series)"
same,binding signal,HESX1 [13],"11.4 upbm affinity estimate (log intensity, higher = more binding, comparable within an allelic series)"
same,binding signal,ALX3 [14],"10.1 upbm affinity estimate (log intensity, higher = more binding, comparable within an allelic series)"
same,binding signal,PROP1 [15],"7.73 upbm affinity estimate (log intensity, higher = more binding, comparable within an allelic series)"
same,binding signal,HESX1 [16],"8 upbm affinity estimate (log intensity, higher = more binding, comparable within an allelic series)"
same,binding signal,ALX1 [17],"12.3 upbm affinity estimate (log intensity, higher = more binding, comparable within an allelic series)"
same,binding signal,ALX3 [18],"8.56 upbm affinity estimate (log intensity, higher = more binding, comparable within an allelic series)"
